High-throughput results: PubChem, National Center for Advancing Translational Sciences (NCATS)
Sampled rows, rich in hits. Any-hit rate of the full collection: about 3.1%.
D3 antag = blocks the human D3 dopamine receptor. max response, negative = inhibition, %. P35462. actives 2.5% (n = 360,000). D3R cells, DiscoveRx beta-arrestin luminescence, antagonist mode; hits give low values. AID 652054; in the data active = max response below about -50%; inconclusive = no clear call, values can overlap the other calls
Target sequence (P35462 whole entry, looked up): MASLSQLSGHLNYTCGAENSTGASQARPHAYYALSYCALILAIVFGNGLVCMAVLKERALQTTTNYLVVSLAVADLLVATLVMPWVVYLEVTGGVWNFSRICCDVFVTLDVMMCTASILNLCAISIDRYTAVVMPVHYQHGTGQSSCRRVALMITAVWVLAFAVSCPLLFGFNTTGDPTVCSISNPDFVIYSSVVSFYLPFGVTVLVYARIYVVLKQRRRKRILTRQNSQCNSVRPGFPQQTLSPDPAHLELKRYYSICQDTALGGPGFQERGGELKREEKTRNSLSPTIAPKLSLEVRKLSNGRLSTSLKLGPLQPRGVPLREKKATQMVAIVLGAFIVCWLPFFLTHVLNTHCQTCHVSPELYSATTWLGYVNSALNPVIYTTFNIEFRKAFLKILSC
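Cells expressing the human receptor were seeded at 1500 cells/well, incubated overnight at 37 degrees C in 5% CO2, then exposed to library compounds with dopamine controls for 90 minutes at 37 degrees C before luminescent detection.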
DRD3 agonist = activates the human D3 dopamine receptor; actives 0.58% (n = 410,000); max activation, %; D3R DiscoveRx beta-arrestin cells, luminescence, 90 min; in the data active = max activation above about 30%
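Agonist-mode cell screen: cells plated at 1500/well and incubated overnight at 37 °C, then exposed to library compounds for 90 min at 37 °C. Detection reagent was added for 30–60 min at room temperature, and luminescence was read.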
uPA surface inh = blocks generation of uPA at the cell surface. cell surface uPA generation assay, qHTS. Potency, µM (highest dose often 38.3 µM), most hits filed as inhibitors. actives 0.31% (n = 330,000). AID 540303; active = well fitted inhibition curve with a large enough effect; inconclusive = small, poorly fitted or top-dose-only effect; inactive = no such curve, though single readings can be large or run the other way; tested in mouse RAW 264.7 cells; note: nearly all actives have a fitted effect of over 55% in size
RGS4 inhibitor = human RGS4 inhibition. Transcreener GDP fluorescence polarization, RGS4-accelerated GTP hydrolysis. Potency, µM (highest dose often 114 µM), most hits filed as inhibitors. actives 0.039% (n = 390,000). AID 504845; active = well fitted inhibition curve with a large enough effect; inconclusive = small, poorly fitted or top-dose-only effect; inactive = no such curve, though single readings can be large or run the other way; note: nearly all actives have a fitted effect of over 75% in size
Target sequence (P49798 whole entry, looked up): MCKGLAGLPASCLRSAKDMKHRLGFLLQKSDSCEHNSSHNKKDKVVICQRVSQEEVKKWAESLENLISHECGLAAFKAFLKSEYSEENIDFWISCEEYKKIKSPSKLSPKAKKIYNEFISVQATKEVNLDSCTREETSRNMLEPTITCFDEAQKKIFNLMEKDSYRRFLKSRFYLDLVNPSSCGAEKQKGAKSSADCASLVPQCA
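MLSMR compounds (23 nl, pin-transferred) preincubated 10 min at room temperature with a 500nM (2x) first reagent, then RGS4 at 900nM (2x) plus Transcreener GDP mix added; fluorescence polarization (620/688 nm) read before and after 90 min at 30 °C.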
Of the large screens only hits and unclear results are named; the others gave an inactive call.

CN(CCOc1ccccc1)CC(O)COCc1ccccc1F (configuration not stated)	D3 antag inconclusive
COc1cccc2c1C(=O)c1c(O)c3c(c(O)c1C2=O)C[C@@](O)(C(=O)CO)C[C@@H]3O[C@H]1C[C@H](N)[C@H](O[C@@H]2CCCCO2)[C@H](C)O1	none (no result: D3 antag, uPA surface inh, RGS4 inhibitor)
Cc1ccccc1NC1=C/C(=N\S(=O)(=O)c2ccc(C(=O)O)cc2)c2ccccc2C1=O	D3 antag -97.1
CCOC(=O)c1c(C)[nH]c(C)c1S(=O)(=O)N1CCCC(C(=O)N2CCN(c3ccccc3)CC2)C1 (configuration not stated)	none (no result: D3 antag, uPA surface inh)
COc1cccc(/C=N/n2c(COc3ccccc3)n[nH]c2=S)c1OC	none
Cn1cc(C(c2ccccc2)c2ccc(Cl)s2)c2ccccc21 (configuration not stated)	none (no result: D3 antag, uPA surface inh)
CSc1nn(Cc2ccc(Br)cc2)c(N(C(C)=O)C(C)=O)c1S(=O)(=O)c1ccccc1	none (no result: D3 antag, uPA surface inh)
O=C1Oc2ccccc2C(=O)/C1=C/N1CCN(c2ccccc2F)CC1	D3 antag -59.4
CC(=NNC(=S)Nc1ccc(C)cc1)c1ccccn1	D3 antag -50.5
O=C(Cc1ccccc1)N1CCc2ccccc21	none
CCOC(=O)c1ccc(N=c2sc(C(=O)OC)cc(=O)n2Cc2ccco2)cc1	D3 antag inconclusive, uPA surface inh 6.3µM
S=C(NC1CCCCC1)NC1CC2CCC(C1)N2Cc1ccccc1 (configuration not stated)	D3 antag -78.5
Cc1cc(C)c2c(-n3cccc3)c(C(=O)NNS(=O)(=O)c3ccccc3)sc2n1	D3 antag -54.8
O=S(=O)(c1ccc(Cl)cc1)c1nc(-c2ccco2)oc1SCc1ccc(F)cc1	none (no result: D3 antag, uPA surface inh)
CCOC(=O)N1CCN(C(=O)c2ccc3[nH]c(C)c(C)c3c2)CC1	none
CCCC1S/C(=N/N=C/c2ccco2)NC1=O (configuration not stated)	none
CCNC(=S)NC1CC2CCCC(C1)N2CCc1ccccc1 (configuration not stated)	none
COc1cc(NC(=O)Cn2c(=O)n(CC3CCC(C(=O)NCCc4ccccc4)CC3)c(=O)c3ccccc32)cc(OC)c1 (configuration not stated)	none (no result: D3 antag, uPA surface inh)
O=C(NCc1cccn1Cc1ccccc1)Nc1cccc(C(F)(F)F)c1	none (no result: D3 antag, uPA surface inh)
CC(C)c1cc(C(=O)NCc2ccccc2)no1	none (no result: D3 antag, uPA surface inh)
COc1ccc(OC)c2c1C(=O)C(Cl)=C(Cl)C2=O	D3 antag -126, uPA surface inh inconclusive
COc1cc(OC)c2c(C)cc(=O)oc2c1C(CCN1CCOCC1)c1ccc2c(c1)OCO2 (configuration not stated)	D3 antag -69
Cc1nnsc1S(=O)c1ccc(Cl)c(Cl)c1 (configuration not stated)	D3 antag inconclusive
CC(=O)NC(CC(C)C)C(=O)NC(Cc1ccccc1)C(N)=O (configuration not stated)	DRD3 agonist 30.4 (no result: uPA surface inh)
O=C(Nc1ccc2nc(SCC(=O)N3CCc4ccccc43)sc2c1)c1ccccc1	none (no result: D3 antag, uPA surface inh)
CCOc1ccc(NC(=O)CNC(=O)c2ccc(OC)cc2)cc1	none
COc1ccc(NC(=O)c2ccc(CN3CCc4ccccc4C3)cc2)c(OC)c1	D3 antag -101
Cc1ccc2c(c1)N(CC(=O)N1CCCC1)C(=O)c1cccnc1O2	D3 antag -85.8
Cc1cc(=O)[nH]c(N2CCN(Cc3ccccc3)CC2)n1	none
O=c1cc(C(F)(F)F)[nH]c2ccc(OC(F)(F)F)cc12	DRD3 agonist 33
CCOC(=O)N=Nc1c2ccccc2c2nc3no[nH]c3nc12	D3 antag -64.6
CN(C)CC/C=C1/c2ccc(F)cc2Sc2ccc(Cl)cc21	D3 antag -83.9
O=C(CNS(=O)(=O)c1ccccc1)NCc1ccccn1	D3 antag -51
CC(C)=CCN1CCN(C/C(Cl)=C/c2ccccc2)CC1CCO (configuration not stated)	D3 antag -63
Cc1ccc(OCCC(=O)OCC(=O)NCCNC(=O)COC(=O)CCOc2ccc(C)cc2)cc1	D3 antag -61 (no result: uPA surface inh, RGS4 inhibitor)
COc1ccc(S(=O)(=O)N(CCCN2CCOCC2)Cc2cccc3ccccc23)cc1	D3 antag -85
CCCCN(Cc1ccccc1)C(=O)CN(C)S(=O)(=O)c1ccc2c(c1)c(=O)n(C)c(=O)n2C	none (no result: D3 antag, uPA surface inh)
O=C(O)CCN1CCc2ccccc2C1c1ccncc1 (configuration not stated)	D3 antag -58.4
O=C(COC(=O)C12CC3CC(CC(Cl)(C3)C1)C2)NCc1ccco1	none (no result: D3 antag, DRD3 agonist, uPA surface inh)
CCOc1cc(C(=O)NCc2ccc3c(c2)CCN3C(=O)c2ccc(F)cc2)cc(OCC)c1OCC	none (no result: D3 antag, uPA surface inh)
CN(C)CCCNc1oc(-c2ccccc2Cl)nc1S(=O)(=O)c1ccc(F)cc1	D3 antag -61
COc1ccc2c(CNCc3cccs3)c(C(=O)O)n(Cc3cccc(F)c3)c2c1	none (no result: D3 antag, uPA surface inh)
O=C(OCC(O)C(O)C(O)C(SCc1ccccc1)SCc1ccccc1)c1ccccc1 (configuration not stated)	D3 antag -67
c1ccc2c(c1)CCN(c1ncnc3c1[nH]c1ccccc13)C2	D3 antag -53
Oc1ccc(N=Nc2ccccc2C(F)(F)F)c2cccnc12	D3 antag -124, uPA surface inh inconclusive
C/C(=N\NC(=O)C1CCCN(S(=O)(=O)c2ccccc2)C1)c1ccccn1 (configuration not stated)	D3 antag -90
COc1ccc(CC(=O)Nc2sc3c(c2C(=O)Nc2cccc(C)c2)CCCCC3)cc1	none (no result: D3 antag, uPA surface inh)
NS(=O)(=O)c1ccc(NC(=S)NC(=O)c2ccco2)cc1	D3 antag inconclusive
CCC(C)(C)C1CCc2[nH]nc(C(=O)NCc3ccccn3)c2C1 (configuration not stated)	none
O=S(=O)(/C=C/C=C/S(=O)(=O)c1ccccc1)c1ccccc1	D3 antag -101, RGS4 inhibitor inconclusive
COc1ccc(CCNC(=O)CCc2c(C)nc3nc(C)nn3c2C)cc1OC	none (no result: D3 antag, uPA surface inh)
CCS(=O)(=O)N1CCN(C(C)CCc2ccccc2)CC1 (configuration not stated)	D3 antag -51
Cc1ccccc1Nc1nnc(SCc2cc(=O)n3ccsc3n2)s1	DRD3 agonist 46.3 (no result: uPA surface inh)
O=C(NCCCN1CCN(c2ccccc2)CC1)Nc1ccccc1C(F)(F)F	D3 antag inconclusive, DRD3 agonist 30
CS(=O)(=O)c1ccc(C(=O)OCC(=O)NC23CC4CC(CC(C4)C2)C3)cc1[N+](=O)[O-]	D3 antag -58
COc1ccc(C(=O)NCC(c2ccc(N(C)C)cc2)N2CCc3ccccc32)cc1OC (configuration not stated)	none (no result: D3 antag, uPA surface inh)
Cn1c(SCC(=O)NCC2CCCO2)nc2c([nH]c3ccccc32)c1=O (configuration not stated)	none
C[N+](C)(CCCCCC[N+](C)(C)C1c2ccccc2-c2ccccc21)C1c2ccccc2-c2ccccc21	none (no result: D3 antag, uPA surface inh, RGS4 inhibitor)
